Records with an inconclusive call do not appear. Active and inactive are the calls of the source. How the source made its calls: active means hit-call score of the fitted dose curve at least 0.9, where 1 is the maximum; inconclusive means response in the unintended direction; inactive means score below 0.9.
Tests used:
[1] = Tanguay_ZF_120hpf_EYE_legacy: (Legacy) Oregon State University Tanguay Lab 120 Hour Post-fertilization zebrafish Assay for Eye Malformation (AID 2283636);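 further: binary presence or absence of eye malformation scored by brightfield in 120 hpf larvae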
How it was run: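 5D wild-type embryos, pronase-dechorionated at 4 hpf; static exposure 6–120 hpf, 28C, dark; DMSO 0.64% final; 5uM trimethyltin chloride positive control. Binary eye-defect scoring at 120 hpf; dead embryos not scored.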

[2] = Tanguay_ZF_120hpf_SNOU_legacy: (Legacy) Oregon State University Tanguay Lab 120 Hour Post-fertilization zebrafish Assay for Snout Malformation (AID 2283637)
How it was run: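 Binary brightfield scoring of snout malformation at 120 hpf. Dechorionated 5D wild-type embryos, one per well, static exposure from 6 hpf at 28C, sealed and dark; final DMSO 0.64% (vol/vol), DMSO as baseline; 5uM trimethyltin chloride positive control.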

[3] = Tanguay_ZF_120hpf_JAW_legacy: (Legacy) Oregon State University Tanguay Lab 120 Hour Post-fertilization zebrafish Assay for Jaw Malformation (AID 2283638);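 on AC50: active means more embryos with jaw malformation than DMSO controls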
How it was run: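 Binary jaw-malformation call at 120 hpf by brightfield microscopy. Embryos (Tropical 5D strain, chorion removed at 4 hpf) were dosed statically at 6 hpf, one per well, at 28C with 0.64% DMSO. Embryos that died were not scored.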

[4] = Tanguay_ZF_120hpf_OTIC_legacy: (Legacy) Oregon State University Tanguay Lab 120 Hour Post-fertilization zebrafish Assay for Otic Vesicle Malformation (AID 2283639)
How it was run: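 Statically exposed wild-type 5D zebrafish embryos, kept sealed and dark at 28C through 120 hours post fertilization, were examined by brightfield microscopy for otic vesicle defects. Responses were recorded as present or absent and analysed relative to DMSO.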

[5] = Tanguay_ZF_120hpf_PE_legacy: (Legacy) Oregon State University Tanguay Lab 120 Hour Post-fertilization zebrafish Assay for Pericardial Edema (AID 2283640);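 on AC50: potency for increased incidence of pericardial edema versus DMSO baseline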
How it was run: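 Scoring was binary, by brightfield microscopy at 120 hpf, and skipped where mortality occurred. Wild-type embryos were kept under sealed, foil-covered static exposure at 28C in 0.64% (vol/vol) DMSO.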

[6] = Tanguay_ZF_120hpf_BRAI_legacy: (Legacy) Oregon State University Tanguay Lab 120 Hour Post-fertilization zebrafish Assay for Brain Malformation (AID 2283641)
How it was run: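 Binary brightfield scoring of brain malformation at 120 hpf in Tropical 5D larvae held under static exposure at 28C (0.64% v/v DMSO), non-mortality endpoints skipped if dead. Positive control: 5uM trimethyltin chloride; fit versus DMSO.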

[7] = Tanguay_ZF_120hpf_SOMI_legacy: (Legacy) Oregon State University Tanguay Lab 120 Hour Post-fertilization zebrafish Assay for Somite Malformation (AID 2283647)
How it was run: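 Binary somite-defect scoring at 120 hpf, omitted for embryos that died, in wild-type (Tropical 5D) zebrafish with chorion removed by pronase at 4 hpf; static exposure began 6 hpf, single embryos per well, 28C, 0.64% DMSO; fitted positive versus DMSO.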

[8] = Tanguay_ZF_120hpf_PFIN_legacy: (Legacy) Oregon State University Tanguay Lab 120 Hour Post-fertilization zebrafish Assay for Pectoral Fin Malformation (AID 2283648);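 further: each larva judged yes or no for fin defect by brightfield with dead larvae skipped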
How it was run: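 Binary pectoral fin malformation call at 120 hpf by brightfield microscopy; 5D wild-type zebrafish, chorion removed at 4 hpf, one embryo per well from 6 hpf, static exposure at 28C; DMSO (0.64% final) as baseline.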

[9] = Tanguay_ZF_120hpf_CFIN_legacy: (Legacy) Oregon State University Tanguay Lab 120 Hour Post-fertilization zebrafish Assay for Caudal Fin Malformation (AID 2283649)
How it was run: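 Binary brightfield scoring of caudal fin defects at 120 hpf after static, light-shielded exposure at 28C from 6 hpf. Tropical 5D embryos, chorion removed with pronase at 4 hpf, final DMSO 0.64%.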

[10] = Tanguay_ZF_120hpf_PIG_legacy: (Legacy) Oregon State University Tanguay Lab 120 Hour Post-fertilization zebrafish Assay for Pigmentation Malformation (AID 2283650);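 further: dechorionated Tropical 5D zebrafish embryos exposed singly from 6 to 120 hpf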
How it was run: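 Brightfield scoring of pigmentation malformation at 120 hpf, recorded as binary present/absent per larva. Exposure: dechorionated 5D wild-type embryos, one per well, static from 6 hpf at 28C, final DMSO 0.64% (vol/vol). Dead embryos not scored.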

Measured: AC50

C1=Cc2cccc3cccc1c23
inactive: all assays above

CCN(CC)N=O
inactive: all assays above

COc1cc(C=O)cc2c1[C@H](COC(N)=O)[C@]1(OC(C)=O)ON2C[C@H]2[C@@H]1N2C(C)=O
active: [2] 21.6 µM
not listed: [7] | [9]
inactive: all other assays above

Cc1ccc(N=C=O)cc1N=C=O
not listed: [9] | [10]
inactive: all other assays above

Nc1ccc([N+](=O)[O-])cc1
not listed: [7]
inactive: all other assays above

N#CC(Br)(Br)C(N)=O
not listed: [6] | [10]
inactive: all other assays above

c1ccc(C2CO2)cc1 (stereo not given)
not listed: [7]
inactive: all other assays above

COC(=O)c1ccccc1N
inactive: [1] | [2] | [3] | [4] | [5] | [7]

Cc1cc(N=Nc2ccccc2C)ccc1N
active: [5] 55.7 µM
not listed: [7] | [9]
inactive: all other assays above

CN(C)C(=O)Nc1ccc(Cl)cc1
not listed: [7] | [9]
inactive: all other assays above

Clc1ccc(C(c2ccc(Cl)cc2)C(Cl)Cl)cc1
inactive: [1] | [2] | [3] | [4] | [5]

CC(C)N(Cc1ccccc1)C(=O)C(C)(C)C
not listed: [10]
inactive: all other assays above

OCCCBr
not listed: [6] | [10]
inactive: all other assays above

Cn1cc(-c2ccccc2)c(=O)c(-c2cccc(C(F)(F)F)c2)c1
not listed: [7]
inactive: all other assays above

COP(=S)(OC)SCN1C(=O)c2ccccc2C1=O
not listed: [9]
inactive: all other assays above

CCC(C)c1ccc(O)cc1 (stereo not given)
not listed: [10]
inactive: all other assays above

CCCCCCCCCCCCCN1CC(C)OC(C)C1 (stereo not given)
not listed: [7] | [9]
inactive: all other assays above

CNC(=O)Oc1cccc2c1OC(C)(C)C2
active: [2] 43.9 µM | [3] 36 µM
inactive: all other assays above

Nc1ccc(N=Nc2ccccc2)cc1
active: [5] 25.6 µM
not listed: [9] | [10]
inactive: all other assays above

CCNS(=O)(=O)C(F)(F)C(F)(F)C(F)(F)C(F)(F)C(F)(F)C(F)(F)C(F)(F)C(F)(F)F
active: [1] 53.6 µM | [2] 54.9 µM | [3] 41.5 µM | [4] 46.9 µM | [5] 53.8 µM | [6] 45.5 µM | [7] 9.56 µM | [8] 48.4 µM | [10] 46.8 µM

CO[C@@H]1[C@H](OC(=O)NC(=O)CCl)CC[C@]2(CO2)[C@H]1[C@@]1(C)O[C@@H]1CC=C(C)C
inactive: [1] | [4] | [7] | [8]
active: [2] 0.239 µM | [3] 0.0405 µM | [5] 0.0102 µM

CC(C)(OOC(C)(C)c1ccccc1)c1ccccc1
not listed: [7] | [9]
inactive: all other assays above

Oc1ccc2ccc3cccc4ccc1c2c34
active: [1] 44.9 µM | [2] 44.2 µM | [3] 46.8 µM | [4] 11.2 µM | [5] 50.4 µM | [6] 46.1 µM | [7] 18.4 µM | [8] 12.2 µM | [10] 44 µM

Nc1ccc(Oc2ccc(N)cc2)cc1
inactive: all assays above

Cc1cccc(N)c1N
active: [5] 54 µM
not listed: [7] | [9]
inactive: all other assays above

[O-][Cl+]O
not listed: [7]
inactive: all other assays above

OCCCl
not listed: [7] | [9]
inactive: all other assays above

c1ccc2c(c1)oc1ccccc12
not listed: [6]
inactive: all other assays above

O=C(Oc1ccc(Br)cc1)N1CCN2CCC1CC2
active: [5] 9.47 µM
not listed: [6] | [7]
inactive: all other assays above

O=C1CCCO1
not listed: [6] | [9]
inactive: all other assays above

CCCCCOC(=O)c1ccccc1C(=O)OCCCCC
not listed: [6] | [7] | [9]
inactive: all other assays above

CCC12COCN1COC2
not listed: [5] | [6] | [9]
inactive: all other assays above

Clc1ccccc1Cl
not listed: [6] | [9]
inactive: all other assays above

Cc1ccc([N+](=O)[O-])cc1
not listed: [6] | [7]
inactive: all other assays above

CN(C)c1ccc(C(=O)c2ccc(N(C)C)cc2)cc1
active: [1] 8.23 µM | [2] 27.7 µM | [3] 23.4 µM | [4] 12.9 µM | [5] 22.7 µM | [8] 17.2 µM

OCCOCCO
not listed: [6] | [7]
inactive: all other assays above

CC(O)CCO (stereo not given)
not listed: [6] | [7] | [9]
inactive: all other assays above

CCOC(=O)[C@]1(c2ccccc2)Oc2ccccc2[C@@H]1N
not listed: [6] | [8] | [9]
inactive: all other assays above

Source: PubChem BioAssay (EPA / NIEHS)
